Bioassay records: PubChem, Broad Institute
Hits are enriched below; roughly 2.3% of the tested compounds scored in any of these assays.
U2OS ROS induce: raises reactive oxygen species in U2OS cancer cells; U2OS ROS induction, H2DCF-DA fluorescence; ROS induction (% of piperlongumine), % at 10 µM; hit rate 2% among 46,000; AID 624156; in the data active = ROS induction above about 79%, passing the limit was not always enough; inconclusive = no clear call, values can overlap the other calls;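 note: 0% = DMSO vehicle median and 100% = reference compound median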
YB-1 expr inh: YB-1 expression inhibition. U2OS, qRT-PCR YB-1 vs CDIP delta delta Cp, 16 h; stronger effect = higher value; zero = DMSO, each unit about twofold. delta delta Cp (YB-1 minus CDIP) (concentration not given with the values). hit rate 0.37% among 30,000. AID 434959;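 active = delta delta Cp rounded down to an integer at or above 3, about 3 SD of DMSO wells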;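 note: higher means less YB-1 transcript or more CDIP transcript relative to DMSO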
Active calls of the source: *.

For COc1ccc(CN(C)C[C@H]2Oc3ccc(NS(=O)(=O)c4ccc(Cl)cc4)cc3C(=O)N([C@H](C)CO)C[C@@H]2C)cc1 the results were U2OS ROS induce 147.3* and YB-1 expr inh 0.0441.
`COCCOC(=O)N1C(=O)[C@@]2(c3ccccc31)[C@H](c1ccccc1OCCO)N1[C@H](c3ccccc3)[C@H](c3ccccc3)OC(=O)[C@H]1[C@@H]2C(=O)N1CCN(c2ncccn2)CC1` gave U2OS ROS induce 111.3* and YB-1 expr inh -0.0646.
CC(NS(=O)(=O)N(C)C)c1ccccc1 (stereo not drawn) was read as U2OS ROS induce -7.4.
Screening Cc1ccc(-c2csc(COC(=O)C(C)(C)C)n2)cc1 returned U2OS ROS induce -13.2.
Cn1c(SCC(=O)c2ccc(Cl)cc2)nnc1-c1ncc(C(F)(F)F)cc1Cl was read as U2OS ROS induce -5.1.
For Cc1ccc(Cl)cc1N(CC(=O)Nc1c(F)cccc1F)S(C)(=O)=O the results were U2OS ROS induce 155.8*.
COc1cc(-c2oc3cc(O)cc(O)c3c(=O)c2O[C@@H]2O[C@H](CO)[C@@H](O)[C@H](O)[C@H]2O)ccc1O[C@@H]1O[C@H](CO)[C@@H](O)[C@H](O)[C@H]1O was read as U2OS ROS induce -5.6 and YB-1 expr inh -0.922.
For CCOc1ccc(NC(=O)c2ccc3c(c2)N(Cc2ccc(C)cc2)CCS3)cc1 the results were U2OS ROS induce -0.5.
`COc1ccc(S(=O)(=O)N(C)C[C@@H]2OCCCC[C@@H](C)Oc3ccc(NC(=O)Nc4ccc(C(F)(F)F)cc4)cc3C(=O)N([C@H](C)CO)C[C@@H]2C)cc1` gave U2OS ROS induce 32.3 and YB-1 expr inh -0.0118.
`CCCn1c2ccccc2c2nnc(SCCCC(=O)c3ccc4c(c3)OCCO4)nc21` gave U2OS ROS induce 142.0*.
CCC(=O)NC(Nc1c(C)n(C)n(-c2ccccc2)c1=O)(C(F)(F)F)C(F)(F)F was read as U2OS ROS induce 0.3.
Cc1ccc(S(=O)(=O)N(C)C[C@H]2OCCCC[C@@H](C)Oc3ccc(NC(=O)Nc4ccc(C(F)(F)F)cc4)cc3C(=O)N([C@H](C)CO)C[C@@H]2C)cc1 was read as U2OS ROS induce 21.9 and YB-1 expr inh 0.0858.
For O=C1NC(=O)N(c2ccccc2F)C(=O)/C1=C/c1cn(CC(=O)N2CCCC2)c2ccccc12 the results were U2OS ROS induce 99.6*.
For COC(=O)C1=C(C)Nc2ncnn2C1c1ccc(OCC(=O)N2CCOCC2)c(OC)c1 (stereo not drawn) the results were U2OS ROS induce 41.3.
`CC(C)(C)c1ccc(NC(=O)c2ccc(C(C)(C)C)s2)cc1` gave U2OS ROS induce -3.3.
CC(=O)Nc1nonc1NC(=O)c1ccc(C)cc1 was read as U2OS ROS induce 0.2.
Screening C[C@@H]1CN([C@H](C)CO)C(=O)Cc2cc(NS(=O)(=O)c3ccc(F)cc3)ccc2O[C@@H]1CN(C)Cc1ccc(-c2ccccc2)cc1 returned U2OS ROS induce 107.3* and YB-1 expr inh 0.966.
Screening C[C@@H]1CN([C@H](C)CO)C(=O)Cc2cc(NC(=O)Cc3cn(C)c4ccccc34)ccc2O[C@@H]1CN(C)Cc1ccc(-c2ccccc2)cc1 returned U2OS ROS induce 109.1* and YB-1 expr inh -0.119.
`COc1ccc(N2C(=O)C3CC=CCC3C2=O)cc1` (stereo not drawn) gave U2OS ROS induce -17.2.
`C[C@H]1CN([C@@H](C)CO)C(=O)c2cc(NC(=O)CCCCCC(=O)Nc3ccccc3N)ccc2O[C@@H]1CN(C)C(=O)Nc1ccc(F)cc1` gave U2OS ROS induce 107.7* and YB-1 expr inh 0.479.
Cc1cc(C)cc(Sc2ccc3nnc(-c4ccccc4)n3n2)c1 was read as U2OS ROS induce 34.6 and YB-1 expr inh 0.0364.
`COc1ccc(CC(=O)NCC(C)C)cc1` gave U2OS ROS induce 4.0 and YB-1 expr inh -0.172.
Screening C[C@@H]1CN([C@H](C)CO)C(=O)c2cc(NC(=O)Nc3cccc4ccccc34)ccc2O[C@@H]1CN(C)C(=O)Nc1ccccc1 returned U2OS ROS induce 84.5* and YB-1 expr inh -0.198.
Screening C[C@H]1CN([C@@H](C)CO)C(=O)c2cccc(NC(=O)c3nc4ccccc4s3)c2O[C@H]1CN(C)Cc1ccccc1 returned U2OS ROS induce 11.5 and YB-1 expr inh 0.214.
For COCCN(C(=S)Nc1cc(F)cc(F)c1)C1CCN(C(C)=O)CC1 the results were U2OS ROS induce 13.3.
For Cc1cc(C)cc(-n2c(SCC(=O)Nc3ccccc3C(F)(F)F)nc3c(c2=O)SCC3)c1 the results were U2OS ROS induce 4.5.
C[C@@H]1CN([C@H](C)CO)C(=O)c2cccc(NC(=O)CCCCCC(=O)Nc3ccccc3N)c2O[C@@H]1CN(C)Cc1ccc2c(c1)OCO2 was read as U2OS ROS induce -5.5 and YB-1 expr inh 0.0247.
For CCN(C(=O)c1ccc(C(=O)N(CC)c2ccccc2)cc1)c1ccccc1 the results were U2OS ROS induce 3.5.
CC(=O)N/C(=C/c1ccccc1)C(=O)Nc1ccc(I)cc1 was read as U2OS ROS induce 2.6.
O=C1NC(=Nc2cccc3ccccc23)SC1(CO)CO was read as U2OS ROS induce -11.6.
`CCNC(=O)c1ccc2c(c1)sc1nc(-c3ccc(OC)cc3)cn12` gave U2OS ROS induce 70.0.
Screening C[C@H]1CN([C@@H](C)CO)C(=O)Cc2cc(NS(=O)(=O)c3cn(C)cn3)ccc2O[C@H]1CN(C)S(=O)(=O)c1cn(C)cn1 returned U2OS ROS induce -5.1 and YB-1 expr inh -0.109.
`COc1ccc(NC(=O)N(C)C[C@H]2Oc3c(NC(=O)C4CC4)cccc3C(=O)N([C@@H](C)CO)C[C@H]2C)cc1` gave U2OS ROS induce -11.6 and YB-1 expr inh -0.331.
For COc1cc(C2C(C#N)=C(C)Nc3oc(C)nc32)ccc1OCCN1CCOCC1 (stereo not drawn) the results were U2OS ROS induce 115.7* and YB-1 expr inh -0.627.
`Cn1c2c(c(=O)n(C)c1=O)CN(C1CCCC1)CN2` gave U2OS ROS induce -15.8 and YB-1 expr inh 3.95*.
CCOC(=O)c1ccc(NC(=O)O[C@H]2[C@H](OC(=O)Nc3ccccc3)[C@@H](OC(=O)Nc3ccccc3)[C@@H](OC)O[C@@H]2CO)cc1 was read as U2OS ROS induce 88.3* and YB-1 expr inh -0.355.
Screening O/N=C/c1ccc(N2CCOCC2)cc1 returned U2OS ROS induce -10.5.
For COCCOC(=O)N1C(=O)[C@@]2(c3cc(C#CCNC(N)=O)ccc31)[C@H](C(=O)N1CCc3cc(OC)c(OC)cc3C1)[C@H]1C(=O)O[C@H](c3ccccc3)[C@H](c3ccccc3)N1[C@@H]2c1ccccc1OCCO the results were U2OS ROS induce 0.4 and YB-1 expr inh -0.2.
`C[C@@H]1CN([C@H](C)CO)C(=O)Cc2cc(NC(=O)Cc3cn(C)c4ccccc34)ccc2O[C@@H]1CN(C)Cc1ccc(Oc2ccccc2)cc1` gave U2OS ROS induce 130.6* and YB-1 expr inh 0.0387.
For Cc1cccc(C(=O)Nc2nc3c(s2)C(=O)CC(C)(C)C3)c1 the results were U2OS ROS induce -10.9.
COC(=O)c1ccc(-c2ccco2)n1CC(=O)N1CCCC1 was read as U2OS ROS induce -12.3.
